According to the supplement of paper PMC10849652:
About 8,800 targets were measured; listed, in parts, are those with a hit and a random draw of the rest. About 0.5% of all pairs of compound and target were hits. Values without a mark were called inactive.

What was measured:
Experiment in all cases: log2 fold change, soluble protein after heating vs DMSO (PISA); higher = thermal stabilisation; K562 lysate, 10 uM; active = over 0.2 and 3.5 SD of the protein, either way, in both replicates (recomputed)
ibrutinib = compound: C=CC(=O)N1CCC[C@@H](n2nc(-c3ccc(Oc4ccccc4)cc3)c3c(N)ncnc32)C1 [ibrutinib]
Method in brief: (§1)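 Dounce homogenisation of K562 pellets in PBS pH 7.4 with 1 mM MgCl2 produced a crude extract, used at 1 mg/mL protein. Exposure to 10 μM compound lasted 30 min, and aliquots were then heated for 3 min across 48°C-58°C, pooled and brought to 0.5% NP-40 at 4°C. The supernatant after 21,000xg for 90 min was quantified by TMTpro 16plex LC-MS/MS with channel sums equalised. Duplicate values are given as log-two fold change in thermal stability relative to solvent controls.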

[1] = compound: CC(=O)c1cnc2ccc(-c3cc(Cl)c(O)c(Cl)c3)nc2c1N[C@H]1CC[C@H](CN(C)C)CC1
Method in brief: as §1

ralimetinib = compound: CC(C)(C)Cn1c(N)nc2ccc(-c3[nH]c(C(C)(C)C)nc3-c3ccc(F)cc3)nc21 [ralimetinib]
Method in brief: as §1

[2] = compound: CC(C)(O)CC(=O)NCCn1ccc2ncnc(Nc3ccc(Oc4cccc(C(F)(F)F)c4)c(Cl)c3)c21
Method in brief: as §1

[3] = compound: CC(C)C1=C2N=C(C=C(N2N=C1)NCC3=CC=CC=C3)NCCCCCCN
Method in brief: as §1

[4] = compound: CC1=C(C(CC(=O)N1)C2=CC=C(C=C2)C(F)(F)F)C(=O)NC3=C(C=C4C(=C3)C=NN4)F
Method in brief: as §1

[5] = compound: CC1=C(C2=C(C=C1)C(=O)C3=CC=CC=C3N2CCCN)C
Method in brief: as §1

[6] = compound: CC1=C(C=C(C=C1)NC(=O)C2=CC(=CC=C2)C(C)(C)C#N)NC3=CC4=C(C=C3)N=CN(C4=O)C
Method in brief: as §1

[7] = compound: CC1=C(C=C(C=C1)NC(=O)C2=CC(=CC=C2)N(C)C)NC(=O)C3=CC=C(C=C3)O
Method in brief: as §1

[8] = compound: CC1=CC=C(C=C1)SC2=C3C=C(SC3=CN=C2)C(=O)N
Method in brief: as §1

vemurafenib = compound: CCCS(=O)(=O)Nc1ccc(F)c(C(=O)c2c[nH]c3ncc(-c4ccc(Cl)cc4)cc23)c1F [vemurafenib]
Method in brief: as §1

[9] = compound: CCCS(=O)(=O)Nc1ccc(F)c(C(=O)c2c[nH]c3ncc(Cl)cc23)c1F
Method in brief: as §1

barasertib = compound: CCN(CCCOc1ccc2c(Nc3cc(CC(=O)Nc4cccc(F)c4)[nH]n3)ncnc2c1)CCOP(=O)(O)O [barasertib]
Method in brief: as §1

[10] = compound: CC[C@@H]1C(=O)N(C)c2cnc(Nc3ccc(C(=O)NC4CCN(C)CC4)cc3OC)nc2N1C1CCCC1
Method in brief: as §1

volasertib = compound: CC[C@@H]1C(=O)N(C)c2cnc(Nc3ccc(C(=O)N[C@H]4CC[C@H](N5CCN(CC6CC6)CC5)CC4)cc3OC)nc2N1C(C)C [volasertib]
Method in brief: as §1

[11] = compound: CCn1c(C(=O)N(C2CC2)C2CC2)cc2c3c(ncn3C)c(Nc3cc(C)n(C)n3)nc21
Method in brief: as §1

[12] = compound: CCn1cc(-c2ccnc3[nH]c(-c4cccc(CN(C)C)c4)cc23)c(-c2ccc(NC(=O)N(C)C)cc2)n1
Method in brief: as §1

[13] = compound: CN1CCC(CNc2ccc3ncc(-c4cccc(OC(F)(F)F)c4)n3n2)CC1
Method in brief: as §1

saracatinib = compound: CN1CCN(CCOc2cc(OC3CCOCC3)c3c(Nc4c(Cl)ccc5c4OCO5)ncnc3c2)CC1 [saracatinib]
Method in brief: as §1

sotrastaurin = compound: CN1CCN(c2nc(C3=C(c4c[nH]c5ccccc45)C(=O)NC3=O)c3ccccc3n2)CC1 [sotrastaurin]
Method in brief: as §1

UniProt O43175, sequence (O43175 whole entry, looked up): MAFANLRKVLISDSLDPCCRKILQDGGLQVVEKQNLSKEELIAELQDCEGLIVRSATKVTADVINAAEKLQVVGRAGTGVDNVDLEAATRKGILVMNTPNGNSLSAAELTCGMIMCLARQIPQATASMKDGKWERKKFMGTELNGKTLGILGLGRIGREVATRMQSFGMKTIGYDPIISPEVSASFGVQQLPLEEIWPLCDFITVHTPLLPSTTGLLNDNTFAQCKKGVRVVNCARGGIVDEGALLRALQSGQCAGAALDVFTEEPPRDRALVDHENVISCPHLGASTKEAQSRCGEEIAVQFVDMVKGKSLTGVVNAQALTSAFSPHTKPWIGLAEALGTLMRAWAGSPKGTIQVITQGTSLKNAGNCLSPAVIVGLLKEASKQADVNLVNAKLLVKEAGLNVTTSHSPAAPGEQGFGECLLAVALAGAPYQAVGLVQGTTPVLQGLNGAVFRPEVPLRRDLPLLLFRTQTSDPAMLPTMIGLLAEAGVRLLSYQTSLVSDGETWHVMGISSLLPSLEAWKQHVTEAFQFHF
UniProt P31323, sequence (P31323 whole entry, looked up): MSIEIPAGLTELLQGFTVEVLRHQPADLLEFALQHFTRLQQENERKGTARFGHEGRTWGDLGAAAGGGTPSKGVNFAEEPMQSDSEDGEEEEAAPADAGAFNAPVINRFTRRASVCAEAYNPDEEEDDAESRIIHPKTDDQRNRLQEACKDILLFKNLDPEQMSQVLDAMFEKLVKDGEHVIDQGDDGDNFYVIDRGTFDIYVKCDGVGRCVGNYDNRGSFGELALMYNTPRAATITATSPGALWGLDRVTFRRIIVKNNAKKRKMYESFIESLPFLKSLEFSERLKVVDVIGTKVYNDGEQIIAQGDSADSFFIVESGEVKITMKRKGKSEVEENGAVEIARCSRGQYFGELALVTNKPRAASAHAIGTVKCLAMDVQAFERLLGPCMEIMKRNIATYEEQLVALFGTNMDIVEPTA
UniProt Q29RF7, sequence (Q29RF7 whole entry, looked up): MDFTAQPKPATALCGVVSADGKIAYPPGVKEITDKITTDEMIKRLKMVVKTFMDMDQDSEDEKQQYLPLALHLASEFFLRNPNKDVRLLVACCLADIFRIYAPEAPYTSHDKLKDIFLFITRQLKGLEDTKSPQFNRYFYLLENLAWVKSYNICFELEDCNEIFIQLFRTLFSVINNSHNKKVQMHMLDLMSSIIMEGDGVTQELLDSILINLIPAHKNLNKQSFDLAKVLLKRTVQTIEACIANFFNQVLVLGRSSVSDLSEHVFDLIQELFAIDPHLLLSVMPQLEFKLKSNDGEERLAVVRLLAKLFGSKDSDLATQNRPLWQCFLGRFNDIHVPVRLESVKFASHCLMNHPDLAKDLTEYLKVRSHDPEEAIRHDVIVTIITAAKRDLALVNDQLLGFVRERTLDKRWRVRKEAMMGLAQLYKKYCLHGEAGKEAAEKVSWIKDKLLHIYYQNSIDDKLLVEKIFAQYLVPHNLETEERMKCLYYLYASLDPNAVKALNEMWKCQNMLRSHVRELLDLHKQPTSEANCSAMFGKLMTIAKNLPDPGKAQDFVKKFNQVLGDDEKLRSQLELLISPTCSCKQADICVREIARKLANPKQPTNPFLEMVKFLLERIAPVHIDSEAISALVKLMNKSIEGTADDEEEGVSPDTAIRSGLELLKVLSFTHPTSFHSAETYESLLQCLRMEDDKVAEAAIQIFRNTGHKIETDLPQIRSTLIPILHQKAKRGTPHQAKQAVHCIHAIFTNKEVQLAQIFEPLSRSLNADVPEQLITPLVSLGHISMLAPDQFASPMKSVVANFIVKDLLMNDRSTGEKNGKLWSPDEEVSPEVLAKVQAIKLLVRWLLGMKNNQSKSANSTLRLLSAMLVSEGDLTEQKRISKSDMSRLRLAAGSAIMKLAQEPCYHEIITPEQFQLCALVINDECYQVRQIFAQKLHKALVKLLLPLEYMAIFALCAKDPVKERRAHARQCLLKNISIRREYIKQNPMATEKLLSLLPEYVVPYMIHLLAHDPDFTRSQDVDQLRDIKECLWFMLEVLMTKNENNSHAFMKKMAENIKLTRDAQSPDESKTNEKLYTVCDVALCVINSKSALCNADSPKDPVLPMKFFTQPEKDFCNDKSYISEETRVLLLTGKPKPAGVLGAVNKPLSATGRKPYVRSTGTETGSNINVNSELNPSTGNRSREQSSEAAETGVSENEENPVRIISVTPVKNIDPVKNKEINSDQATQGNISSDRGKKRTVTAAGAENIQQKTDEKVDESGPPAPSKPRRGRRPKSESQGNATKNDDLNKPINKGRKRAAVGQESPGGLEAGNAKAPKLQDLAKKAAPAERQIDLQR
UniProt O75334, sequence (O75334 whole entry, looked up): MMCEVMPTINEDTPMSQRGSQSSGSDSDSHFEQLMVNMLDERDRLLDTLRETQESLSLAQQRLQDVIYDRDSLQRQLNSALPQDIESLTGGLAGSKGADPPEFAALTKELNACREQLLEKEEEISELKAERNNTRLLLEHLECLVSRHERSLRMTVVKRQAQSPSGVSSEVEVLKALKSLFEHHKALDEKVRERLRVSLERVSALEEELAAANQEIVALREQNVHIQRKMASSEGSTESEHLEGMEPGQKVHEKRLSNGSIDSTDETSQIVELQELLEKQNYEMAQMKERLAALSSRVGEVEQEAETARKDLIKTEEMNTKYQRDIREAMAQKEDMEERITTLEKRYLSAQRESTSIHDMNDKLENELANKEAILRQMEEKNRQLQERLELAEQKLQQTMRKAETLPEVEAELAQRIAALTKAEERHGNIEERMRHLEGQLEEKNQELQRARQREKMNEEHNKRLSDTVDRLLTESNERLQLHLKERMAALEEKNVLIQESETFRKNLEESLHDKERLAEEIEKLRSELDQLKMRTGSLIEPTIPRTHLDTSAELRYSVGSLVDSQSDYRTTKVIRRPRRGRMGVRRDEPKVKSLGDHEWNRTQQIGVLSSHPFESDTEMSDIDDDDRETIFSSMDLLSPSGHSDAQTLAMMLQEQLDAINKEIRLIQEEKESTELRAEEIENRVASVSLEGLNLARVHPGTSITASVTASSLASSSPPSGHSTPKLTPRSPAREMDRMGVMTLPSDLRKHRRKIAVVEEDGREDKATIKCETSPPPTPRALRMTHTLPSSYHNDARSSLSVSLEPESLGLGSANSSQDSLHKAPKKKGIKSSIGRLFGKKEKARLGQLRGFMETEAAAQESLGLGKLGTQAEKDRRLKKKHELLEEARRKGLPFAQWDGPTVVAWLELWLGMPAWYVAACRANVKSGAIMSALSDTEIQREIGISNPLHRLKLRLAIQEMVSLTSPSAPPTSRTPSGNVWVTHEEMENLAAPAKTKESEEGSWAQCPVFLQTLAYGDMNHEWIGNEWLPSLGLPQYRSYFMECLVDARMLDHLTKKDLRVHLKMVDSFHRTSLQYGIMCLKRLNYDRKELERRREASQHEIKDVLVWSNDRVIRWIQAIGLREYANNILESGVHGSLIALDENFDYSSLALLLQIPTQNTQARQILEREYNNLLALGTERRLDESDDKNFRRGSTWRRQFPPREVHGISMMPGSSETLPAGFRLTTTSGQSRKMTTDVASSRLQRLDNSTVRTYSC
UniProt Q9H7Z7, sequence (Q9H7Z7 whole entry, looked up): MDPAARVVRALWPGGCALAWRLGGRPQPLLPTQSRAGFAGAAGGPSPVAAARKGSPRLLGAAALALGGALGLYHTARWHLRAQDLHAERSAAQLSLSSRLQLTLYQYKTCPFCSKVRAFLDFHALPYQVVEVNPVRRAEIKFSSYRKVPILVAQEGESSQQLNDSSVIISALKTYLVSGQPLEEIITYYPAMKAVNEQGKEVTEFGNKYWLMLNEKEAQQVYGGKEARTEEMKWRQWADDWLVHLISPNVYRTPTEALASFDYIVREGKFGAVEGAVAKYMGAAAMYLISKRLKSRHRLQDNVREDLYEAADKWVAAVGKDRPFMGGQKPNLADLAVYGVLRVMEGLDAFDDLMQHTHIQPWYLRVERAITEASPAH
UniProt Q9BUL8, sequence (Q9BUL8 whole entry, looked up): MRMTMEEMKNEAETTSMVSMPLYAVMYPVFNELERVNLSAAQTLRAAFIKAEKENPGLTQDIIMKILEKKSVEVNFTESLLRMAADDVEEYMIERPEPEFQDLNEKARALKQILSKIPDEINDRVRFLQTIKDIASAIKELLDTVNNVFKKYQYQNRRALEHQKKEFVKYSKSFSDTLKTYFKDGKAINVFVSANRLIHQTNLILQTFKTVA
UniProt P57721, sequence (P57721 whole entry, looked up): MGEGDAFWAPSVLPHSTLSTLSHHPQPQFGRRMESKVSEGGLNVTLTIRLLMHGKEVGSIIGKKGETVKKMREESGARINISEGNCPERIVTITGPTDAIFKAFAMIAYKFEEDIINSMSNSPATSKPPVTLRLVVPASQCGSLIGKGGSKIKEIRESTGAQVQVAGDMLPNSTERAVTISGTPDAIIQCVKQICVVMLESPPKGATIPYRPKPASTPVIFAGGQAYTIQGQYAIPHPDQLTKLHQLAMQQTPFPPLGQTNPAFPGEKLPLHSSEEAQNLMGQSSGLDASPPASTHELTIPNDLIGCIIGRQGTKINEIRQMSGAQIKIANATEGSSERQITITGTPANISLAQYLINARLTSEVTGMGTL
UniProt Q8TCD6, sequence (Q8TCD6 whole entry, looked up): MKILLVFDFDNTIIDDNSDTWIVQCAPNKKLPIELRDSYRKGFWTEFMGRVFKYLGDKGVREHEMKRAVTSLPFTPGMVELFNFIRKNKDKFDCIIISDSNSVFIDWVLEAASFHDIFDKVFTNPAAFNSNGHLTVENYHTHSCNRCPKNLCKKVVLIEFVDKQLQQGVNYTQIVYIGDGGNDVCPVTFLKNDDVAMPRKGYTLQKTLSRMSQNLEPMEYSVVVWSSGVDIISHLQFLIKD
UniProt Q9H2H8, sequence (Q9H2H8 whole entry, looked up): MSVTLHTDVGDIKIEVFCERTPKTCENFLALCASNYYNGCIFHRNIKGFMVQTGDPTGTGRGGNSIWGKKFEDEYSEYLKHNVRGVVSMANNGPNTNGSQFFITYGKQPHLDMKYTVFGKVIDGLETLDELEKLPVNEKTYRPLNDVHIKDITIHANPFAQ

| Target | log2 fold change (ibrutinib) | log2 fold change [1] | log2 fold change (ralimetinib) | log2 fold change [2] | log2 fold change [3] | log2 fold change [4] | log2 fold change [5] | log2 fold change [6] | log2 fold change [7] | log2 fold change [8] | log2 fold change (vemurafenib) | log2 fold change [9] | log2 fold change (barasertib) | log2 fold change [10] | log2 fold change (volasertib) | log2 fold change [11] | log2 fold change [12] | log2 fold change [13] | log2 fold change (saracatinib) | log2 fold change (sotrastaurin) |
| --- | --- | --- | --- | --- | --- | --- | --- | --- | --- | --- | --- | --- | --- | --- | --- | --- | --- | --- | --- | --- |
| PPIL3 (UniProt Q9H2H8) | 0.044 | 0.029 | -0.023 | -0.028 | 0.022 | 0.001 | 0.003 | 0.011 | 0.009 | 0.005 | 0.048 | -0.017 | 0.099 | -0.004 | -0.007 | 0.027 | 0.067 | 0.021 | 0.004 | -0.03 |
| PHOSPHO2 (UniProt Q8TCD6) | -0.01 | 0.039 | 0.003 | 0.035 | 0.012 | -0.017 | 0.018 | 0.006 | 0.048 | 0.056 | -0.023 | -0.026 | 0.047 | 0.232 | 0.019 | 0.003 | -0.084 | 0.001 | -0.023 | 0.039 |
| PDCD10 (UniProt Q9BUL8) | 0.001 | 0.062 | 0 | -0.006 | -0.008 | -0.02 | 0.016 | 0.021 | -0.02 | -0.02 | -0.021 | -0.002 | 0.006 | -0.012 | 0.007 | 0 | -0.269 (active) | 0.029 | 0.016 | 0.04 |
| PRPH isoform 2 (UniProt P41219) | -0.099 | 0.054 | 0.009 | 0.067 | 0.074 | 0.002 | 0.007 | -0.064 | 0.023 | -0.011 | 0.03 | -0.05 | -0.13 | -0.102 | -0.028 | 0.098 | 0.132 | -0.1 | 0.071 | 0.036 |
| PDS5A (UniProt Q29RF7) | 0 | 0.013 | 0.008 | -0.017 | -0.029 | 0.023 | -0.038 | 0.017 | 0.031 | 0.039 | 0.023 | 0.031 | 0.064 | -0.057 | -0.029 | 0.054 | -0.12 | -0.019 | 0.007 | 0.026 |
| PMPCA (UniProt Q10713) | -0.052 | -0.023 | 0.006 | -0.038 | -0.047 | -0.043 | -0.041 | 0.033 | -0.036 | 0.015 | 0.047 | 0.037 | -0.014 | -0.039 | -0.031 | -0.025 | -0.017 | 0.233 | -0.024 | 0.006 |
| PRKCB isoform 2 (UniProt P05771) | -0.017 | 0.548 (active) | 0.02 | 0 | 0.013 | 0.002 | -0.055 | 0.042 | -0.009 | -0.113 | 0.045 | -0.024 | -0.017 | -0.01 | -0.062 | 0.002 | 0.073 | -0.077 | -0.023 | 0.505 (active) |
| PHGDH (UniProt O43175) | 0.03 | 0.021 | 0.013 | 0.028 | 0.012 | -0.003 | 0.013 | -0.004 | -0.012 | 0.029 | -0.005 | -0.001 | -0.049 | 0.02 | -0.025 | 0.016 | 0.098 | -0.051 | -0.012 | -0.027 |
| PPFIA2 (UniProt O75334) | -0.013 | 0.01 | 0.085 | 0.015 | 0.006 | 0.041 | 0.02 | 0.047 | 0.033 | -0.022 | 0.062 | -0.018 | 0.054 | 0.01 | 0.02 | -0.127 | -0.255 | 0.146 | -0.016 | -0.05 |
| PRKAR2B (UniProt P31323) | -0.017 | 0.008 | 0.007 | -0.01 | 0.022 | 0.015 | -0.004 | 0.027 | 0.031 | 0.03 | 0.01 | 0 | 0.053 | -0.028 | -0.043 | -0.032 | 0.051 | -0.26 (active) | 0.007 | -0.17 |
| PGGT1B (UniProt P53609) | -0.018 | 0.004 | -0.015 | 0.03 | -0.092 | 0.002 | 0.032 | -0.039 | -0.011 | 0.007 | -0.159 | 0.004 | 0 | -0.041 | 0.1 | 0.006 | 0.011 | 0.008 | 0.028 | -0.029 |
| PRKCSH (UniProt P14314) | -0.008 | 0.01 | 0.007 | 0.019 | -0.026 | -0.004 | 0.047 | -0.057 | 0.001 | 0 | 0.01 | -0.009 | -0.009 | 0.007 | 0.04 | 0.025 | 0.007 | -0.003 | 0.011 | 0.018 |
| PES1 (UniProt O00541) | 0.016 | 0.017 | 0.031 | -0.03 | 0.006 | 0.013 | -0.052 | 0.012 | 0.003 | 0.007 | 0.009 | 0.023 | -0.019 | -0.074 | -0.04 | 0.017 | -0.043 | 0.052 | 0.007 | 0.028 |
| PTGES2 (UniProt Q9H7Z7) | -0.035 | -0.092 | -0.004 | 0.167 | 0.132 | -0.029 | -0.002 | 0.001 | -0.082 | 0.036 | 0.547 (active) | 0.06 | -0.107 | -0.108 | 0.159 | -0.053 | -0.003 | -0.18 | -0.029 | 0.058 |
| PCBP3 (UniProt P57721) | -0.026 | -0.007 | -0.005 | -0.021 | 0 | -0.04 | -0.006 | 0.053 | -0.02 | -0.028 | 0.021 | -0.007 | -0.007 | -0.003 | 0.006 | -0.011 | -0.062 | 0.032 | 0.014 | -0.047 |
| PHKA1 (UniProt P46020) | -0.045 | 0.012 | 0.03 | -0.031 | -0.053 | 0.004 | -0.019 | -0.005 | 0.032 | 0.003 | -0.021 | 0.009 | 0.089 | 0.044 | -0.074 | 0.074 | -0.067 | 0.079 | -0.009 | -0.019 |
